# High-throughput results as filed in PubChem BioAssay.
# This is a sample that favours compounds with a hit; in the whole collection about 28% have one here.
# Mac1 fbg enh: enhancers of CD11b/CD18 adhesion to fibrinogen, primary screen, K562 cells, luminescence; Integrin beta-2 (Homo sapiens) + Integrin alpha-M (Homo sapiens), P05107+P11215; ATPlite luminescence; activation, % at 10 µM; 93,000 tested, 0.07% active;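 active means 10 µM primary screen giving 50% or more activity, confirmed by 40% or more on retest at that dose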
# CYP2C9 activ: human CYP2C9 activators, primary screen, biochemical, luminescence; recombinant CYP2C9, luciferin-H conversion; stronger effect = higher value; factor 1 = untreated enzyme, 0 = blocked; activation factor at 5 µM; 96,000 tested, 1.4% active;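 active means activation factor of 2 or more for CYP2C9 at a 5 µM dose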;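 further: 0 = sulfaphenazole-blocked wells and 1 = vehicle-only wells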
# Target sequence (P11712 whole entry, looked up): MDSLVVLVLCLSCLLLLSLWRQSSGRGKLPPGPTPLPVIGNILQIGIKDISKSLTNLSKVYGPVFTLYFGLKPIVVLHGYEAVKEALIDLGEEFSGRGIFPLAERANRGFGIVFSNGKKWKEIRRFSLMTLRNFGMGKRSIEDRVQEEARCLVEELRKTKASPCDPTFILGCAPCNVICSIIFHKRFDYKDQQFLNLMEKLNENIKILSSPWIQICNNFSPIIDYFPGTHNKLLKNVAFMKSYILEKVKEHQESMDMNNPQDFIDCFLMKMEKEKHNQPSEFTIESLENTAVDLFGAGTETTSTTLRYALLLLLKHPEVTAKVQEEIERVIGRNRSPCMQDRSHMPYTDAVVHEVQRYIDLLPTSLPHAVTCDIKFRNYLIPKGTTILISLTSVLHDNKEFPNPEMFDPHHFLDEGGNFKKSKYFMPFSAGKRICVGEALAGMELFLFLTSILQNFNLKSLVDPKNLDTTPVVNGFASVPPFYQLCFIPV
# CYP2C19 inhib: blockers of cytochrome P450 2C19 activity – biochemical, luminescence, ADME assay, primary screen | P33261 | CYP2C19 Supersomes, luciferin-H EGE luminescence, 30 min | inhibition, % at 5 µM | 96,000 tested, 21% active | AID 778, 2007;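 active means CYP2C19 inhibition above a set limit at 5 µM in the primary screen, cut at about 50% in these data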;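 further: plate controls were negative control wells for no effect and 2.5 mM tranylcypromine positive control for full effect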
# CD11b adhes inh: inhibitors of CD11b/CD18 adhesion to fibrinogen, primary screen, K562 cells, luminescence; Integrin beta-2 (Homo sapiens) + Integrin alpha-M (Homo sapiens), P05107+P11215; ATPlite luminescence; Mn2+ added to activate the integrin; inhibition, % at 10 µM; 93,000 tested, 0.54% active; AID 1497, 2009;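 active means primary inhibition of 50% or more at 10 µM, then 40% or more on retest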
# CYP2C9 inhib: blockers of cytochrome P450 2C9 activity – biochemical, luminescence, ADME assay, primary screen; CYP2C9 Supersomes, luciferin-H conversion; P11712; 96,000 tested, 20% active; inhibition, % at 5 µM; AID 777, 2007;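 active means blocking of liver enzyme CYP2C9 beyond about 50% at 5 µM, limit read from the data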
# CYP2C19 activ: human CYP2C19 activators, primary screen, biochemical, luminescence | Cytochrome P450 2C19 (Homo sapiens), P33261 | recombinant CYP2C19, luciferin-H EGE luminescence; stronger effect = higher value; 0 = fully inhibited enzyme, 1 = untreated enzyme | activation factor at 5 µM | 96,000 tested, under 10 active | AID 1025, 2008;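 active means activation factor of at least 2 at 5 µM in the primary screen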;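 further: 0 = wells with 2.5 mM tranylcypromine and 1 = vehicle-only wells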
# * = called active by the depositor; / = no result given.
SMILES,Mac1 fbg enh,CYP2C9 activ,CYP2C19 inhib,CD11b adhes inh,CYP2C9 inhib,CYP2C19 activ
Cc1ccc(S(=O)(=O)CCC(=O)NCc2ccco2)cc1,-3,1.2,5,-3,-24,1
O=C(CN1CCC(Cc2ccccc2)CC1)NC(=O)NCc1ccco1,-2,1,58*,1,0,0.4
CCOC(=O)c1sc(C)c2c(=O)n(CCc3ccccc3)nnc12,6,1,-8,-2,-1,1.1
COC(=O)C1=C(N)Oc2cc(C)n(Cc3ccco3)c(=O)c2C1c1cccc(Cl)c1 (stereo not drawn),0,0.4,34,27,56*,0.7
Cc1csc(NC(=O)C2CCCN(S(=O)(=O)c3ccc4c(c3)oc(=O)n4C)C2)n1 (stereo not drawn),-3,0.5,52*,14,49,0.5
COc1ccc(C2(C(=O)NCc3ccco3)CCCC2)cc1OC,/,1,23,/,-3,0.8
COC(=O)C1=C(C)NC(C)=C(C(=O)OC)C1C(=O)OCC(=O)N1c2ccccc2CC1C (stereo not drawn),-4,0.1,86*,1,93*,0.1
C=CCn1c(-c2csc(-c3ccccc3)n2)n[nH]c1=S,-4,0.8,20,5,21,0.8
CCCCNC(=O)C1C2C=CC3(CN(Cc4ccc(C)cc4)C(=O)C13)O2 (stereo not drawn),/,0.9,-5,/,12,1.1
Cc1ccnc(NS(=O)(=O)c2ccc(NC(=O)C34CC5CC(C)(CC(C)(C5)C3)C4)cc2)n1,-4,0.4,-1,4,58*,1
COc1ccc(/C=N/Nc2snc(SC)c2C#N)cc1OC,-4,0.4,62*,16,61*,0.4
O=C(O)Cn1ncc2c1-c1ccoc1CC2,0,1.1,-19,16,-6,1.2
O=C(NCc1ccc2c(c1)OCO2)c1ccc(Cl)c(S(=O)(=O)N2CCOCC2)c1,-3,0.3,38,-3,68*,0.6
O=S(=O)(c1ccc2c(c1)OCCO2)N1CCN(Cc2ccc3c(c2)OCO3)CC1,6,0.1,94*,5,89*,0.1
CCOC(=O)N1CCC(NC(=O)c2cc(C(=O)NCC(OC)OC)ccc2CO)CC1,-2,1,-4,-17,-2,1
O=C(NCCN=C1NS(=O)(=O)c2ccccc21)c1ccc2nccnc2c1,-4,0.6,22,7,37,0.8
Cc1[nH]nc2c1C(c1ccccc1F)NC2=O (stereo not drawn),0,1.1,-1,-12,-6,1
Cc1ccnc(SCCn2c(N3CCN(c4ccccc4)CC3)nc3c2c(=O)[nH]c(=O)n3C)n1,5,1.4,44,-13,-39,0.6
C=CCn1c(SCC(=O)Nc2cccc(OC)c2)nnc1-c1cccnc1,-3,0.6,37,10,42,0.6
CN(C)S(=O)(=O)c1ccc2c(c1)c(=O)c(C(=O)NCCCN1CCCCCC1)cn2C,0,0.9,0,-7,13,1
Cc1cc(N2CCN(c3nc4ccccc4s3)CC2)n2ncnc2n1,-12,1.1,-2,74*,-6,1
CC(C)(C)NC(=O)C(c1ccsc1)N(CCc1ccccc1)C(=O)Cn1nnc2ccccc21 (stereo not drawn),/,1.1,-6,/,-13,1.1
CCOC(=O)c1cnn(-c2ccccc2)c1-n1cccc1C(=O)C(=O)Nc1ccccc1,2,0.3,46,-17,72*,0.5
COC(=O)c1ccccc1NC(=O)CSc1nnc(-c2cccc(NC(C)=O)c2)n1C,0,0.6,94*,-6,39,0.1
O=C(CCCNS(=O)(=O)c1cccs1)N1CCN(c2cccc(Cl)c2)CC1,-3,0.8,27,21,24,0.7
SMILES,Mac1 fbg enh,CYP2C9 activ,CYP2C19 inhib,CD11b adhes inh,CYP2C9 inhib,CYP2C19 activ
COc1ccc(OC)c(S(=O)(=O)n2nc(-c3ccccc3)cc2N)c1,-3,0.6,24,-3,39,0.8
Cc1cc(C)c(C(=O)COC(=O)[C@H](C)Nc2ccc(C(F)(F)F)cc2[N+](=O)[O-])c(C)c1,1,0.1,79*,-1,90*,0.2
CCC(C)NC(=O)/C=C1\Sc2ccccc2NC1=O (stereo not drawn),4,/,/,-3,/,/
COC(=O)CNC(=O)c1cccc(F)c1,-4,1,-7,2,4,1.1
Cc1cccc2c1-c1sc(C(=O)Nc3nccs3)cc1CO2,-2,0.8,0,-10,21,1
CN(C)C(CNC(=O)CN1C(=O)NC2(CCc3ccccc32)C1=O)c1ccco1 (stereo not drawn),6,0.8,-10,-8,18,1.1
CCOc1ccc(NC(=O)CN2C(=O)C3CC=CCC3C2=O)cc1 (stereo not drawn),-3,1.1,-22,-3,-13,1.2
Cn1nnc(NC(=O)C(c2ccccc2)c2ccccc2)n1,-3,0.2,41,2,84*,0.6
CC(=O)c1cccc(NC(=O)C2CCCN(S(=O)(=O)c3ccc(F)cc3)C2)c1 (stereo not drawn),1,0.2,87*,-8,76*,0.1
O=C(/C=C/Nc1ccccc1Br)c1ccccn1,-12,1,23,82,-1,0.8
CCS(=O)(=O)c1nc(S(=O)(=O)c2ccc(Cl)cc2)c(NCc2ccco2)s1,14,/,/,4,/,/
O=C(CN(C1CC1)S(=O)(=O)c1ccc(S(=O)(=O)NC2CCCCC2)cc1)Nc1ccccc1,-4,0,97*,-2,96*,0
O=C1CC(c2ccco2)Cc2nc(N3CCc4ccccc4C3)ncc21 (stereo not drawn),-3,0,95*,17,98*,0.1
O=S(=O)(c1ccccc1C(F)(F)F)N1CCN(S(=O)(=O)c2ccccc2C(F)(F)F)CC1,-1,0.5,18,-10,46,0.8
CS(=O)(=O)N1CCN(C/C=C/c2ccccc2)CC1,-1,0.9,38,-7,8,0.6
CC(C(=O)NC(=O)NC1CCCCC1)N1CCN(C(c2ccccc2)c2ccccc2)CC1 (stereo not drawn),-1,0.2,26,2,84*,0.7
Cc1ccc(CNC(=O)Nc2cccs2)cc1,3,0.9,51*,-6,10,0.5
CCOc1cccc(NC(=O)C2CC(=O)NC(=Nc3ccccc3)S2)c1 (stereo not drawn),1,0.4,19,0,62*,0.8
COc1ccccc1-c1nc(C#N)c(N2CCc3ccccc3C2)o1,-4,0.3,84*,77,75*,0.2
O=C(CN1C(=O)C2CC=CCC2C1=O)Nc1ccc(S(=O)(=O)NC2=NCCCCC2)cc1 (stereo not drawn),-4,0.9,-12,-1,5,1.1
Cc1ccc2cc(C#N)c(SCC(=O)NCc3ccco3)nc2c1,-3,0.2,11,-11,75*,0.9
O=C(O)c1c(-c2ccccc2)c2oc3ccccc3c2[nH]c1=O,-4,1,-13,9,-4,1.1
CCCCC(=O)Nc1ccc(C(=O)NN2C(=O)c3ccccc3C2=O)cc1,-3,0.7,6,-26,29,0.9
O=C(CCn1nnc2ccccc21)Nc1nnc(Cc2ccc(F)cc2)s1,3,0.9,11,-9,10,0.9
